Compounds with a hit are over-represented: about 3.9% of the library has one in this group of screens.
CF NFkB block: inhibitors of PAF-induced NF-kB signaling, primary screen, cell-based, GFP fluorescence, uHTS; KKLEB NF-kB-GFP reporter, GFP fluorescence overnight; inhibition, % at 5 µM; 360,000 tested, 0.86% active;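 active = at least 50% inhibition at 5 µM, scaled per plate between neutral and stimulator controls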;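 also: PAF is a Pseudomonas aeruginosa culture filtrate used as stimulus; plate controls were PAF-stimulated DMSO wells for no effect and unstimulated DMSO wells for full effect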
TWEAK Fn14 block: inhibitors of TWEAK-Fn14 signaling, primary screen, luciferase reporter cells, uHTS. TWEAK-stimulated Fn14 reporter cells, luciferase luminescence, 8 h. inhibition, % at 10 µM. 360,000 tested, 2% active. AID 1159606, 2016; in the data active = inhibition above about 50%
Peg3 prom inh: Peg3 promoter-driven luciferase inhibitors, primary screen, cell-based, HeLa, luciferase luminescence; HeLa PEG-Prom luciferase reporter, overnight; inhibition, % at 20 µM; 360,000 tested, 1.7% active; AID 588405, 2011;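 active = inhibition of at least 50% at 20 µM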
HIF-2a inh: HIF-2a reporter inhibitors, primary screen, luminescence, 786-0 RCC cells; 786-0 RCC cells HIF-2a reporter, luciferase luminescence, overnight; inhibition, % at 18.8 µM; 360,000 tested, 0.72% active; AID 624352, 2012;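 active = inhibition of the luminescence signal of 40% or more relative to plate controls, in a single-dose primary screen at 18.75 µM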
TROY NFkB inh: inhibitors of TROY-driven NF-kB signaling, primary screen, Q293 LMP1-TROYcd cells, NF-kB luciferase, uHTS; Q293 LMP1-TROYcd NF-kB luciferase reporter, 4 h; inhibition, % at 10 µM; 360,000 tested, 0.98% active; AID 1347056, 2019;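 active = compounds whose plate-normalised and pattern-corrected inhibition of the luciferase reporter signal at the single screening dose is 50% or more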
KKLEB tox: cytotoxicity in KKLEB CF airway cells, primary screen, cytotoxicity control for CF NF-kB inhibitor project, cell-based, uHTS, fluorescence assay plates | KKLEB CF airway cells viability, ATPlite luminescence, overnight; hits give low values; cells stimulated with P. aeruginosa culture filtrate | AID 602141, 2011 | 360,000 tested, 0.36% active | activity change (cytotoxicity), % at 5 µM;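 active = corrected activity change at or below -50% at 5 µM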
CF NFkB conf: inhibitors of PAF-induced NF-kB signaling, retest, confirmation, cell-based, GFP fluorescence, single concentration. shares compounds with CF NFkB block. KKLEB CF airway cells, overnight. inhibition, % at 5 µM. 1,300 tested, 64% active; in the data active = inhibition above about 40%;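 also: stimulus PAF is a Pseudomonas aeruginosa filtrate and not platelet activating factor; plate controls were DMSO wells with stimulus for no effect and unstimulated DMSO wells for full effect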
The depositor's hits bear a star; nt = not tested or not shown; ! = repeats disagree.

SMILES | CF NFkB block | TWEAK Fn14 block | Peg3 prom inh | HIF-2a inh | TROY NFkB inh | KKLEB tox | CF NFkB conf
CC(=O)NCCc1nc2cc(NC(=O)c3ccccc3Cl)ccc2n1C | -6 | -5 | -31 | -139 | -27 | -2 | nt
CCN(CC)CCNC(=O)c1ccc(Cl)c(S(=O)(=O)N2CCCCCC2)c1 | -20 | -5 | 1 | 9 | 3 | 4 | nt
COc1ccc(NC(=O)c2cc3c(-c4ccc(OC)c(OC)c4)nn(C)c3s2)cc1OC | 87* | 58* | -69 | -2 | -50 | -21 | 62*
Cc1cc(N2CCOCC2)c2c(N)c(Br)cc(C)c2n1 | 66* | 13 | 13 | 22 | 19 | -6 | 97*
CSc1ncc(Cl)c(C(=O)Nc2nnc(SC)s2)n1 | -5 | -32 | -1 | -3 | 5 | 10 | nt
CN(C)Cc1csc(NC(=O)Nc2ccccc2-c2ccccc2)n1 | 5 | -5 | 9 | -3 | -2 | -8 | nt
Nc1cccnc1S(=O)(=O)c1ccccc1 | 0 | -5 | -1 | 20 | 0 | 4 | nt
CC(C)(C)C(=O)C[n+]1ccc(C(N)=O)cc1 | -17 | -1 | -3 | 14 | 12 | 2 | nt
CCc1ccc(C(=O)CN2C(=O)NC3(CCCCCC3)C2=O)cc1 | -5 | -36 | -183 | -165 | -82 | 10 | nt
Cn1c(=O)c2c(nc(Oc3ccc4ccccc4c3)n2C)n(C)c1=O | 55* | 51* | -1 | 16 | 26 | -9 | 69*
CCn1c(SCC#N)nc2c(c1=O)C1(CCCC1)Cc1ccccc1-2 | 2 | 6 | 17 | 26 | 18 | -20 | nt
COc1cc(/C=C/C(=O)N2C(=O)c3cccc(N)c3C2=O)cc(OC)c1OC | 64* | 92* | 65* | 10 | -37 | -5 | -5
Cc1noc2ncnc(Oc3ccc4ccccc4c3)c12 | 3 | -19 | -27 | 1 | 3 | 3 | nt
NC1=NCC(O)=C1c1nc2ccccc2[nH]1 | -24 | -13 | 10 | -3 | -16 | 14 | nt
c1ccc(-c2nc3nonc3nc2-c2ccccc2)cc1 | 72* | 20 | 9 | 25 | -6 | -17 | 66*
OCCOCCNc1ncnc2c1cnn2-c1ccccc1 | -3 | -4 | -149 | -182 | -11 | -3 | nt
COc1ccc(NC(=O)C[C@H]2C(=O)N(C3CCCCC3)C[C@@H]2CSC)cc1 | 13 | -11 | 3 | -7 | 9 | 2 | nt
CCC(Oc1ccccc1)C(=O)Nc1ncc([N+](=O)[O-])s1 (stereo unspecified) | 50* | 8 | -1 | -77 | 48 | -3 | 46*
CC(=O)Nc1cccc(NC(=O)c2cc(-c3cccnc3)nc3ccc(Br)cc23)c1 | 84* | 32 | 61* | -73 | -8 | -44 | 57*
Nc1nc(-c2ccccc2)nc(-c2ccccc2O)n1 | 57* | 13 | 1 | -195 | -19 | -14 | -38
O=C(O)CSc1nnc(-c2ccc3c(c2)OCO3)o1 | 10 | 1 | 9 | 22 | 4 | 2 | nt
CN(CC(=O)NCCc1ccc(S(N)(=O)=O)cc1)CC(=O)Nc1ccc(Cl)c(C(F)(F)F)c1 | -29 | 35 | 18 | 12 | 28 | 10 | nt
O=C(CCS(=O)(=O)c1ccccc1)N(CCCN1CCOCC1)c1nc2c(F)cccc2s1 | 94* | 24 | 104* | -75 | -5 | -39 | 71*
Cc1cccc(NS(=O)(=O)c2nnc(NC(=O)c3cccc(C)c3)s2)c1 | -6 | 4 | 18 | 10 | 6 | -13 | nt
O=C(Nc1ccc(Cl)cc1)c1nc[nH]c1C(=O)NCCCCNC(=O)c1[nH]cnc1C(=O)Nc1ccc(Cl)cc1 | 79* | 50 | 80* | -12 | 7 | -13 | 102*
SMILES | CF NFkB block | TWEAK Fn14 block | Peg3 prom inh | HIF-2a inh | TROY NFkB inh | KKLEB tox | CF NFkB conf
COc1ccc(-c2cn[nH]c2-c2ccc(OCc3ccc([N+](=O)[O-])cc3)cc2O)cc1 | 70* | 78* | -1 | -1 | 38 | 2 | 82*
Cc1ccc(-n2cc(CNCCn3nc(C)cc3C)c(-c3ccc(F)cc3)n2)cc1 | 11 | -14 | -24 | -19 | -7 | -24 | nt
CCc1nnc(NC(=O)c2nn(-c3ccccc3)nc2C)s1 | 0 | -2 | -6 | 4 | -16 | 5 | nt
CC(=O)Oc1c(Cl)cc(N(C(C)=O)S(=O)(=O)c2ccccc2)c2ccccc12 | 57* | 13 | 4 | 2 | 22 | -19 | 54*
CC(C)C[C@H](CO)Nc1nc(Nc2cccc(Cl)c2)c2ncn(C(C)C)c2n1 | 61* | 79* | 37 | -13 | 47 | -24 | 76*
CCOC(=O)c1ccc(NC(=O)c2ccccc2[N+](=O)[O-])cc1 | -6 | -1 | -90 | -135 | -25 | -15 | nt
COc1cc2c(Cc3ccccc3)cncc2cc1O | 53* | 43 | 10 | 13 | 24 | 3 | 66*
NC(c1ccccc1)c1csc(NC(=O)Nc2cccc(Cl)c2)n1 (stereo unspecified) | 59* | 24 | 108* | -28 | 15 | -1 | 59*
CCCCN(C=O)c1c(CC)nc2c(OCc3cc(Cl)cc(Cl)c3)cccn12 | 12 | 12 | 24 | -44 | 7 | -12 | nt
CCOC(=O)c1[nH]c2c(c1C)C(=O)CC(c1ccco1)C2 (stereo unspecified) | 57* | 9 | -27 | 10 | 0 | -19 | 80*
O=C(CN1CCOc2ccccc21)NCc1ccccc1 | 5 | -14 | -13 | -19 | -8 | 12 | nt
Cc1cc(C(=O)Nc2ccc3c(c2)OCCO3)c(C)o1 | -9 | 3 | -209 | -220 | -65 | -4 | nt
O=C1C(=Cc2ccccc2[N+](=O)[O-])Cc2ccccc21 | 89* | 95* | 100* | 31 | 12 | -48 | 85*
O=C(Cc1ccc(Cl)cc1)Nc1nc2ccccc2[nH]1 | 15 | 5 | -28 | -42 | -55 | -17 | nt
Cc1cccc(COc2ccc(/C(O)=C3\C(=O)C(=O)N(CCN(C)C)C3c3ccncc3)cc2)c1 (stereo unspecified) | 8 | 2 | -38 | -71 | -54 | 3 | nt
O=C(OC(c1ccccc1)c1nccc2ccccc12)c1cccc([N+](=O)[O-])c1 (stereo unspecified) | -23 | -12 | -115 | -148 | 21 | 4 | nt

Source: PubChem BioAssay (Sanford-Burnham Center for Chemical Genomics)
